Inconclusive results are not listed. A call without a number means that no potency is given here. Some structures have more than one record in an assay (separate samples or runs), and their calls can disagree. Calls of active or inactive are those of the source. Unless noted, calls come from the whole dose curve; as a rule, active = well fitted curve in the direction sought with a large enough effect; inconclusive = small, poorly fitted or top-dose-only effect, or another doubt; inactive = no such curve, though single readings can be large; an effect the other way counts as inactive or inconclusive.
target: Cytochrome P450 2C9 (Homo sapiens) (UniProt P11712); test: Cytochrome P450 family 2 subfamily C member 9 (CYP2C9) small molecule antagonists: luciferase biochemical (cell-free) qHTS assay (AID 1645842; active = well fitted curve in the direction sought with a large enough effect in the repeat runs; an effect the other way counts as inactive or inconclusive; note: nearly all actives have a fitted effect of over 55% in size); conditions: P450-Glo CYP2C9 enzyme assay, luciferin luminescence; series mostly up to 57.4 µM
Method in brief: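 Luminescence, after 20 min with luciferin detection reagent, reflected CYP2C9 turnover during a 1 h NADPH-driven reaction at 37C. Enzyme-substrate mix contained 0.4% bovine serum albumin and was preincubated with compound 10 min at room temperature.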
Potency is the fitted concentration of half-maximal effect.

Cytochrome P450 2C9 (Homo sapiens), sequence (P11712 whole entry, looked up): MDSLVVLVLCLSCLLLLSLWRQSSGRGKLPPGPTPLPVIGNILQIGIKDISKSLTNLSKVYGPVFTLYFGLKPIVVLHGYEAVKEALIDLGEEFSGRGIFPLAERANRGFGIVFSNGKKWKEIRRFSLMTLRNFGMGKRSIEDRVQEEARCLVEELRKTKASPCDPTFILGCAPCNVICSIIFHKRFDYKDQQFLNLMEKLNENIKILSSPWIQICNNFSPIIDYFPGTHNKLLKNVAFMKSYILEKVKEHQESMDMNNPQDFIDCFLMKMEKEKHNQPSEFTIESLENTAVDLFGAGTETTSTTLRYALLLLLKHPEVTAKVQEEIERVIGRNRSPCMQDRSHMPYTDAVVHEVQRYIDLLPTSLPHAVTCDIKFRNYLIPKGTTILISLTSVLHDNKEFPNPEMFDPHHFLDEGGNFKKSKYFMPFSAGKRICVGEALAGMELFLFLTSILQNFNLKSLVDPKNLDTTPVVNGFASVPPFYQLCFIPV

| Compound | Potency |
| --- | --- |
| O=C(Nc1ccc2c(c1)CCN(Cc1ncn[nH]1)C2)c1ccccc1-c1ccc(C(F)(F)F)cc1 | 10.7 µM (active) |
| COC(=O)C1=C(C)NC(C)=C(C(=O)OC)C1c1cccc(NC(=O)NCCCN2CCC(c3cccc(OC)c3)CC2)c1 | 1.69 µM (active) |
| O=Cc1ccc(O)c(O)c1O | inactive |
| Fc1ccc2[nH]c(CN3CCN(c4ccccn4)CC3)cc2c1 | 6.74 µM (active) |
| CCCCN(CC)c1nc(C)nc2c1c(C)cn2-c1c(C)cc(C)cc1C | 12 µM (active) |
| CN(CCCOc1ccc(Cc2ccccc2)cc1)CCC(=O)O | inactive |
| CS(=O)(=O)c1ccc(-n2nc(C(F)(F)F)cc2-c2ccc(F)cc2)cc1 | 3.38 µM (active) |
| CCN(CC)CCCCNc1ncc2cc(-c3c(Cl)cccc3Cl)c(NC(=O)NC(C)(C)C)nc2n1 | 19 µM (active) |

target: Papain (Carica papaya) (UniProt P00784); test: Primary qHTS assay for inhibitors of the protease papain (AID 1645873); conditions: papain Z-FR-AMC cleavage, AMC fluorescence; series mostly up to 49.8 µM;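 note: papain turnover of Z-FR-AMC read as the AMC fluorescence gain over 10 min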
Sequence (P00784 whole entry, looked up): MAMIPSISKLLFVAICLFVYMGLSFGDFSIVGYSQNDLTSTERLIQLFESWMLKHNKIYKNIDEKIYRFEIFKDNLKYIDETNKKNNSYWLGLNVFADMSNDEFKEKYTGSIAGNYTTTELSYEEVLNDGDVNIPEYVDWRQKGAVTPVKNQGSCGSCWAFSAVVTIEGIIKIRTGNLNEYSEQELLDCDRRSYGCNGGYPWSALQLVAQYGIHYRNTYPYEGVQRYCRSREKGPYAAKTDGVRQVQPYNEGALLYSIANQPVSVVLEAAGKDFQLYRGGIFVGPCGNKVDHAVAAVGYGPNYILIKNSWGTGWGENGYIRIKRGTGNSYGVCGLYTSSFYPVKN

| Compound | Potency |
| --- | --- |
| O=C(Nc1ccc2c(c1)CCN(Cc1ncn[nH]1)C2)c1ccccc1-c1ccc(C(F)(F)F)cc1 | inactive |
| COC(=O)C1=C(C)NC(C)=C(C(=O)OC)C1c1cccc(NC(=O)NCCCN2CCC(c3cccc(OC)c3)CC2)c1 | inactive |
| OC[C@H]1O[C@@H](n2cnc3c(NC4CCCC4)ncnc32)[C@H](O)[C@@H]1O | inactive |
| CCCCCCCCCCCCCCCCCC(=O)OC(CC(=O)O)C[N+](C)(C)C (stereo not drawn) | inactive |
| COc1ccc(/C=C/c2nc(NCCCN(C)C)c3ccccc3n2)cc1 | 28.2 µM (active) |
| CCCC(CCC)C(=O)OC1CC2CCC(C1)[N+]2(C)C (stereo not drawn) | inactive |
| O=C(Nc1ccccc1)c1cc([N+](=O)[O-])ccc1Cl | inactive |
| O=C(Nc1ccc2[nH]ncc2c1)C1CCC1 | inactive |
| Fc1ccc2[nH]c(CN3CCN(c4ccccn4)CC3)cc2c1 | inactive |
| CC(C)Cc1ccc([C@H](C)C(=O)O)cc1 | inactive |
| CCCCN(CC)c1nc(C)nc2c1c(C)cn2-c1c(C)cc(C)cc1C | inactive |
| O=C(O)CNC(=O)C(CS)Cc1ccccc1 (stereo not drawn) | inactive |
| CN(C)CCC(c1ccc(Cl)cc1)c1ccccn1 (stereo not drawn) | inactive |
| C[N+]1(C)C2CC(OC(=O)[C@H](CO)c3ccccc3)CC1C1OC12 (stereo partly drawn) | 1.12 µM (active) and inactive |
| CN(CCCOc1ccc(Cc2ccccc2)cc1)CCC(=O)O | inactive |
| Brc1c(Br)c(Br)c2n[nH]nc2c1Br | inactive |
| O=C(c1ccc(Cl)cc1)N1CCN(c2ccc([N+](=O)[O-])c3ncccc23)CC1 | inactive |
| NCCSSCCN | inactive |

| Compound | Potency |
| --- | --- |
| O=C(O)CCCC[C@@H]1CCSS1 | inactive |
| CN1C2CC(OC(=O)[C@H](CO)c3ccccc3)CC1C1OC12 (stereo partly drawn) | inactive |
| CC[C@H]1OC(=O)[C@H](C)C(O[C@H]2C[C@@](C)(OC)[C@@H](O)[C@H](C)O2)[C@H](C)[C@@H](OC2O[C@H](C)C[C@H](N(C)C)[C@H]2O)[C@](C)(O)C[C@@H](C)CN(C)[C@H](C)[C@@H](O)[C@]1(C)O (stereo partly drawn) | inactive |
| CCNc1nc2c(ncn2[C@H]2C[C@H](O)[C@@H](CO)O2)c(=O)[nH]1 | inactive |
| N[C@H](CCCP(=O)(O)O)C(=O)O | inactive |
| Clc1ccc(N2CCN(Cc3cc4ccccn4n3)CC2)cc1 | inactive |
| CS(=O)(=O)c1ccc(-n2nc(C(F)(F)F)cc2-c2ccc(F)cc2)cc1 | inactive |
| COCCOc1cc2nc[nH]c(=O)c2cc1OCCOC | inactive |
| CN(C)C(N)=NCCC[C@H](N)C(=O)O | inactive |
| NO | inactive |
| Nc1nc(SCc2ccc([N+](=O)[O-])cc2)c2ncn([C@@H]3O[C@H](CO)[C@@H](O)[C@H]3O)c2n1 | inactive |
| CCNC(=O)[C@H]1O[C@@H](n2cnc3c(N)nc(NCCc4ccc(CCC(=O)O)cc4)nc32)[C@H](O)C1O (stereo partly drawn) | inactive |
| Nc1nc2c(ncn2[C@@H]2O[C@H](CO)[C@@H](O)[C@@H]2O)c(=O)[nH]1 | inactive |
| CCN(CC)CCCCNc1ncc2cc(-c3c(Cl)cccc3Cl)c(NC(=O)NC(C)(C)C)nc2n1 | 28.2 µM (active) |
| CC(C)NCC(O)COc1cccc2ccccc12 (stereo not drawn) | inactive |
| O=C1NC(=O)/C(=C/c2ccc3nccnc3c2)S1 | inactive |
| Cn1c(=O)c(-c2c(Cl)cccc2Cl)cc2cnc(Nc3ccc(N4CCOCC4)cc3)nc21 | inactive |

Reference: PubChem BioAssay (NCATS)
